PubChem BioAssay (Tox21)
Results filed as inconclusive are left out. The source made the active and inactive calls. Unless noted, calls follow the shape of the dose curve; as a rule, active = well fitted curve in the direction sought with a large enough effect in the repeat runs; inconclusive = weak or mixed curves; inactive = no such curve, though single readings can be large; an effect the other way counts as inactive or inconclusive.

How the values were obtained:
[1] = biological target: Luciferin 4-monooxygenase (Photinus pyralis) (UniProt P08659); test: qHTS assay to identify small molecule inhibitors of firefly luciferase (AID 1224835); also: nearly all actives have a fitted effect of over 25% in size
Luciferin 4-monooxygenase (Photinus pyralis), sequence (P08659 whole entry, looked up): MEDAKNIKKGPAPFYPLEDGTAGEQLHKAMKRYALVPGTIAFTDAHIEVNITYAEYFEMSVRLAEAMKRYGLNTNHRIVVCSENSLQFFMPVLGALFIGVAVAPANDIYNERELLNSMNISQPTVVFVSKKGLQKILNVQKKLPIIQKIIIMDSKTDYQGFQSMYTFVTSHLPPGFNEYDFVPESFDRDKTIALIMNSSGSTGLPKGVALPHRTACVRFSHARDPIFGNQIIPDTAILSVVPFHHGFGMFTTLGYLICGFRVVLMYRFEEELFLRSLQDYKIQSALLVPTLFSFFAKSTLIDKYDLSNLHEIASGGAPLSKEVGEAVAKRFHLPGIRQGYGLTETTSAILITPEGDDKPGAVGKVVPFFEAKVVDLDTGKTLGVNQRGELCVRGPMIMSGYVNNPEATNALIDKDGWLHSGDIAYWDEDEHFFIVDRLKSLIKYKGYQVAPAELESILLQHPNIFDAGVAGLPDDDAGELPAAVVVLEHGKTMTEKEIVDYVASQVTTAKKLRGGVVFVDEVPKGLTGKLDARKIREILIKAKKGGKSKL
Procedure, shortened: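 Quantitative HTS format; KM concentrations of both substrates. Purified P. pyralis FLuc activity quantified from luminescence images.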

[2] = qHTS assay to identify small molecule agonists of the constitutive androstane receptor (CAR) signaling pathway - cell viability counter screen (AID 1224836); also: nearly all actives have a fitted effect of over 45% in size
Procedure, shortened: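 Fluorescence from CellTiter-Fluor indicates live cells after 23 h exposure. The human hepatoma line expresses hCAR and a CYP2B6-2.2kb reporter. Incubation medium contains 0.75 uM PK11195 (final).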

[3] = qHTS assay to identify small molecule antagonists of the constitutive androstane receptor (CAR) signaling pathway - cell viability counter screen (AID 1224837); also: nearly all actives have a fitted effect of over 45% in size
Procedure, shortened: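 Fluorescence from CellTiter-Fluor served as the viability signal. Human hepatoma HepG2 cells stably bearing hCAR and CYP2B6-2.2kb received compound plus CITCO (50 nM final) for 23 hr.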

[4] = qHTS assay to identify small molecule antagonists of the estrogen related receptor signaling pathway with the pleiotropic PPARgamma coactivator (PGC) from Tox21 10K library - cell viability counter screen (AID 1224840; active = well fitted cell-killing curve with a large enough effect in the repeat runs, not every such curve was filed as active; also: nearly all actives have a fitted effect of over 40% in size)
Procedure, shortened: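 Compounds in DMSO, alongside positive and negative controls, were pinned onto PGC/ERR cells (2,000 per well). Exposure lasted 17.5 hours at 37 C, followed by a 30-minute CellTiter-Fluor incubation and fluorescence reading.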

[5] = biological target: Thyrotropin receptor (Homo sapiens) (UniProt P16473); test: qHTS assay to identify small molecule agonists of the thyroid stimulating hormone receptor (TSHR) signaling pathway (AID 1224843; calls by dose curve; also: nearly all actives have a fitted effect of over 45% in size)
Thyrotropin receptor (Homo sapiens), sequence (P16473 whole entry, looked up): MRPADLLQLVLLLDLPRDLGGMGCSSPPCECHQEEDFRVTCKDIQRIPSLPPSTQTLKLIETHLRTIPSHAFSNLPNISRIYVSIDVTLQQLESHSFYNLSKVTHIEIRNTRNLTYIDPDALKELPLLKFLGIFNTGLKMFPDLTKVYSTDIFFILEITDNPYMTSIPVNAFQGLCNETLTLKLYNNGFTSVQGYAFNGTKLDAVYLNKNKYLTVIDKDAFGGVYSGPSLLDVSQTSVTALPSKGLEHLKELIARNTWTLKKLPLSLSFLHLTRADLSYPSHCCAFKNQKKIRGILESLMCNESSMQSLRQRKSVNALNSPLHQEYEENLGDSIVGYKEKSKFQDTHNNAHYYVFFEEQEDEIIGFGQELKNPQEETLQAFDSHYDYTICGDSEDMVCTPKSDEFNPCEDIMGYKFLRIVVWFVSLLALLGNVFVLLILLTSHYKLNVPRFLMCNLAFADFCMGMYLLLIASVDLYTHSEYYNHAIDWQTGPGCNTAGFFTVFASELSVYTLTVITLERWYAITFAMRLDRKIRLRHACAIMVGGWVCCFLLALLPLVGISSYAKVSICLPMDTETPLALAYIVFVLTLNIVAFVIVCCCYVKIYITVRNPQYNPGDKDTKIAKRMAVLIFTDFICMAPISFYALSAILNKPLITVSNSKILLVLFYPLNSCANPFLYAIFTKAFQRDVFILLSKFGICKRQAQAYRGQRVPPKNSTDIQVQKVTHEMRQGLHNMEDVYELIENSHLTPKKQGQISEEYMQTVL
Procedure, shortened: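 TSHR-expressing HEK293 cells (800 per well) were exposed to compounds for 30 min at room temperature. cAMP was then detected by HTRF competition with cAMP-d2 and anti-cAMP cryptate, read after 1 h at room temperature. Fifteen concentrations, triplicate.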

[6] = qHTS assay to identify small molecule agonists of the hypoxia (HIF-1) signaling pathway - cell viability counter screen (AID 1224844; calls by dose curve; also: nearly all actives have a fitted effect of over 50% in size)
Procedure, shortened: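 Luminescent ATP content (CellTiter-Glo, 30 min, room temperature) served as the viability measure in HRE-bla ME-180 cells exposed to compounds for 17 hrs in low-serum medium (0.5% dialyzed FBS).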

[7] = qHTS assay to identify small molecule agonists of H2AX (AID 1224845; active = well fitted activation curve with a large enough effect in the signal ratio in the repeat runs, not every such curve was filed as active; the % refers to the signal ratio)
Procedure, shortened: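 Wild-type CHO-K1 cells plated overnight, then exposed 3 hr at 37C to compounds at 15 concentrations (0.76% DMSO). Lysed, then HTRF anti-pH2AX(S139)-cryptate/anti-H2AX-d2 detection after 24 hr at room temperature; emissions 665 and 620 nm.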

[8] = qHTS assay to identify small molecule agonists of the hypoxia (HIF-1) signaling pathway (AID 1224846; active = well fitted activation curve with a large enough effect in the signal ratio in the repeat runs, not every such curve was filed as active; the % refers to the signal ratio)
Procedure, shortened: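 Measured by blue/green FRET after loading CCF4-AM: beta-lactamase expressed from a hypoxia response element in ME-180 cells. Test agents were delivered in DMSO and left 17 hrs; cells had been plated 5 hrs earlier in low-serum (0.5% dialyzed FBS) medium.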

[9] = qHTS assay to identify small molecule agonists of H2AX - cell viability counter screen (AID 1224847; calls by dose curve; also: top concentration of the series differs between compounds; nearly all actives have a fitted effect of over 30% in size)
Procedure, shortened: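 Viability of CHO-K1 (wild type) cells after 3 hr compound exposure was measured by CellTiter-Glo luminescence.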

[10] = qHTS RealTime-Glo MT Cell Viability Assay in HepG2 cells - 24 hour (AID 1224867); also: nearly all actives have a fitted effect of over 50% in size
Procedure, shortened: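 HepG2 suspension premixed with RealTime-Glo reagents is plated at 600 cells per well and left 5 h at 37 C/5% CO2. Compounds in DMSO then go in, and bioluminescence reflecting viable cell number is recorded over 40 h.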

[11] = qHTS RealTime-Glo MT Cell Viability Assay in HEK293 cells - 32 hour (AID 1224868); also: top concentration of the series differs between compounds; nearly all actives have a fitted effect of over 50% in size
Procedure, shortened: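 Reads taken at 0, 8, 16, 24, 32 and 40 h from the same wells. HEK293 cells (600/well) carried RealTime-Glo reagents from seeding, with compound added after a 5 h settle at 37 C.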

[12] = A CellTox Green Cytotoxicity Assay to monitor cytotoxicity in HEK293 cells - 40 hour (AID 1224871); also: nearly all actives have a fitted effect of over 45% in size
Procedure, shortened: (§1)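 Each value comes from one timepoint of a single continuous run in which HEK293 cells with CellTox Green were exposed to compound for up to 40 h at 37 C, dye fluorescence rising with cell death.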

[13] = qHTS assay to identify small molecule antagonists of the estrogen related receptor signaling pathway with the pleiotropic PPARgamma coactivator (PGC) from Tox21 10K library (AID 1224841; call rule not given here; also: actives are mostly falling curves and most rising ones were filed inactive; nearly all actives have a fitted effect of over 50% in size)
Procedure, shortened: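 Compound exposure ran 18 hours at 37 C in PGC/ERR cells (2,000/well) that had first rested 6 hours in a 37 C/5% CO2 incubator. Luciferase activity was then detected with One-Glo after a 30-minute room-temperature step.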

[14] = qHTS assay to identify small molecule agonists of the estrogen related receptor signaling pathway with the pleiotropic PPARgamma coactivator (PGC) from Tox21 10K library (AID 1224842); also: nearly all actives have a fitted effect of over 15% in size
Procedure, shortened: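 PGC/ERR reporter cells (NTP line) were seeded 2,000 per well, rested 6 h at 37 C/5% CO2, then pin-dosed with compounds in DMSO for 18 h at 37 C; luciferase read by One-Glo luminescence after 30 min at room temperature.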

[15] = qHTS assay to identify small molecule antagonists of the estrogen related receptor (ERR) signaling pathway from Tox21 library (AID 1224848); also: nearly all actives have a fitted effect of over 50% in size
Procedure, shortened: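 Cells: ERR line, 2,000/well; 6 h preincubation 37 C/5% CO2. Cpd in DMSO via pin tool; 18 h, 37 C. ONE-Glo, 30 min RT, luminescence.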

[16] = qHTS assay to identify small molecule agonists of the estrogen related receptor (ERR) signaling pathway from Tox21 library (AID 1224849; calls by dose curve; also: nearly all actives have a fitted effect of over 15% in size); settings: ERR reporter cell line, ONE-Glo luciferase, 18 h; at 92.4 µM (top of the series) unless noted
Procedure, shortened: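 We plated ERR reporter cells, waited 6 h, added compounds in DMSO by pin tool and incubated them 18 h at 37 C. ONE-Glo was then added and luminescence read after 30 min.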

[17] = A CellTox Green Cytotoxicity Assay to monitor cytotoxicity in HEK293 cells - 0 hour (AID 1224869); also: nearly all actives have a fitted effect of over 50% in size
Procedure, shortened: as §1

[18] = biological target: Nuclear receptor subfamily 1 group I member 3 (Homo sapiens) (UniProt Q14994); test: qHTS assay to identify small molecule agonists of the constitutive androstane receptor (CAR) signaling pathway (AID 1224839);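 also: HepG2 cells stably carrying human CAR and a CYP2B6 luciferase reporter; nearly all actives have a fitted effect of over 15% in size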
Nuclear receptor subfamily 1 group I member 3 (Homo sapiens), sequence (Q14994 whole entry, looked up): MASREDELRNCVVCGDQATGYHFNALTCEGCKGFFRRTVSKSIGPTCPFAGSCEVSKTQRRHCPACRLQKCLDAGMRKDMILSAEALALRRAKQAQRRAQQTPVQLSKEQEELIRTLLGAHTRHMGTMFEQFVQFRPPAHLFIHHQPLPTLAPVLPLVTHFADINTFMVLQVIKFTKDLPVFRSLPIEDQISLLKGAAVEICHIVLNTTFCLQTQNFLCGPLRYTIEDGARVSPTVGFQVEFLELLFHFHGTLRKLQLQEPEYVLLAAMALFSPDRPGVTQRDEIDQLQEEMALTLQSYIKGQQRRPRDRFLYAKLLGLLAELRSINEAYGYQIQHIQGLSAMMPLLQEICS
Procedure, shortened: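 Stable hCAR/CYP2B6-2.2kb HepG2 line in DMEM with 10% FBS; compounds (15 concentrations) and 0.75 uM PK11195 final, 24 h at 37 C/5% CO2, then ONE-Glo luminescence after 30 min.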

[19] = qHTS RealTime-Glo MT Cell Viability Assay in HepG2 cells - 40 hour (AID 1224870); also: nearly all actives have a fitted effect of over 50% in size
Procedure, shortened: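 HepG2 cells mixed with RealTime-Glo MT reagents (NanoLuc plus cell-permeant prosubstrate) were seeded at 600 cells/well, incubated 5 h at 37 C/5% CO2, then pinned with compounds in DMSO; nonlytic luminescence tracked viability during 40 h treatment.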
% is scaled to controls: 0 for no effect and ±100 for the full control effect.

C[C@H](N)[C@H](O)c1cccc(O)c1
inactive: Potency [1] | Potency [2] | Potency [3] | outcome [4] | Potency [5] | outcome [6] | outcome [7] | outcome [8] | Potency [9] | outcome [10] | Potency [11] | Potency [12]

CCCCOCCOC(=O)COc1nc(Cl)c(Cl)cc1Cl
inactive: Potency [1] | Potency [2] | Potency [3] | outcome [4] | Potency [13] | outcome [14] | outcome [7] | Potency [9] | Potency [15] | activity change, positive = activation [16] 0.145% | outcome [10] | Potency [11] | outcome [17] | Potency [12]

CC(CO)c1ccccc1 (stereo not drawn)
inactive: Potency [1] | Potency [2] | Potency [3] | Potency [18] | outcome [4] | outcome [6] | outcome [7] | outcome [8] | Potency [9] | outcome [10] | Potency [11] | outcome [17] | outcome [19] | Potency [12]

CCCCCCN
inactive: Potency [1] | Potency [2] | Potency [3] | outcome [4] | Potency [5] | outcome [6] | outcome [7] | Potency [9] | outcome [10] | Potency [11] | outcome [17] | outcome [19] | Potency [12]

CC/C=C\CC1=C(C)CCC1=O
inactive: Potency [1] | Potency [2] | Potency [3] | outcome [4] | Potency [13] | outcome [14] | Potency [5] | outcome [6] | outcome [7] | outcome [8] | Potency [9] | activity change, positive = activation [16] -10.1% | outcome [10] | Potency [11] | outcome [17] | outcome [19] | Potency [12]

O=C(O)c1ccc(Cl)cc1Cl
inactive: Potency [1] | Potency [2] | Potency [3] | outcome [4] | Potency [5] | outcome [6] | outcome [7] | outcome [8] | outcome [10] | Potency [11] | outcome [17] | outcome [19] | Potency [12]

CC(C)C(=O)OCc1cccc(OC(=O)[C@@H]2N3C(=O)[C@@H](NC(=O)Cc4ccccc4)[C@H]3SC2(C)C)c1
inactive: Potency [1] | Potency [2] | Potency [3] | outcome [4] | Potency [5] | outcome [6] | outcome [7] | outcome [8] | Potency [9] | outcome [10] | Potency [11] | Potency [12]

CN(CCOc1ccc(NS(C)(=O)=O)cc1)CCc1ccc(NS(C)(=O)=O)cc1
inactive: Potency [1] | Potency [2] | Potency [3] | outcome [4] | Potency [5] | outcome [6] | outcome [7] | outcome [8] | Potency [9] | Potency [11] | outcome [17] | outcome [19] | Potency [12]

COc1ccc2c(c1)C(=O)N(CCc1ccc(S(=O)(=O)NC(=O)NC3CCCCC3)cc1)C(=O)C2(C)C
inactive: Potency [1] | Potency [2] | Potency [3] | outcome [4] | outcome [7] | outcome [8] | Potency [9] | outcome [10] | Potency [11] | outcome [17] | outcome [19] | Potency [12]

Nc1ccc(S(=O)(=O)Nc2ccc(Cl)nn2)cc1
inactive: Potency [1] | Potency [2] | Potency [3] | outcome [4] | Potency [13] | outcome [14] | outcome [6] | outcome [7] | Potency [9] | activity change, positive = activation [16] 4.62% [at 42.5 µM] | outcome [10] | Potency [11] | outcome [17] | outcome [19] | Potency [12]

CCO[Si](CCCS)(OCC)OCC
inactive: Potency [1] | Potency [2] | Potency [3] | outcome [4] | Potency [13] | outcome [14] | Potency [5] | outcome [6] | outcome [7] | outcome [8] | Potency [9] | Potency [15] | activity change, positive = activation [16] 5.01% | Potency [11] | outcome [19] | Potency [12]

CCC(C)(CCC(C)C)C(=O)O (stereo not drawn)
inactive: Potency [1] | Potency [2] | Potency [3] | outcome [4] | Potency [13] | outcome [14] | outcome [6] | outcome [7] | outcome [8] | Potency [9] | Potency [15] | activity change, positive = activation [16] -1.46% | outcome [10] | Potency [11] | outcome [17] | outcome [19] | Potency [12]

COC(=O)C1CC(=O)C(C(=O)OC)CC1=O (stereo not drawn)
inactive: activity change, negative = inhibition [1] 0.09% [at 10.5 µM] | viability change, negative = cytotoxic [2] 10.3% [at 8.39 µM] | activity change, negative = cytotoxicity [3] 2.02% [at 8.39 µM] | viability change, negative = cytotoxic [4] 11% [at 8.39 µM] | activation [14] 0.14% [at 8.39 µM] | activation [5] -7.69% [at 8.39 µM] | activity change, negative = cytotoxicity [6] 4.68% [at 6.97 µM] | activation (H2AX phosphorylation) [7] 1.21% [at 14 µM] | activation [8] 0.935% [at 7.01 µM] | activity change, negative = cytotoxicity [9] -2.76% [at 14 µM] | activity change, positive = activation [16] -0.229% [at 8.39 µM] | activity change, negative = cytotoxic [11] 1.1% [at 6.97 µM] | cytotoxicity [17] -3.09% [at 6.97 µM] | cytotoxicity increase [12] 1.85% [at 6.97 µM]

CC(C)CC(=O)O
inactive: Potency [1] | Potency [2] | Potency [3] | outcome [4] | outcome [14] | outcome [6] | outcome [7] | outcome [8] | Potency [9] | activity change, positive = activation [16] 4.14% | outcome [10] | Potency [11] | outcome [17] | outcome [19] | Potency [12]

Cc1c(I)c(=O)n(-c2ccccc2)n1C
inactive: Potency [1] | Potency [2] | Potency [3] | outcome [4] | Potency [13] | outcome [14] | Potency [5] | outcome [6] | outcome [7] | outcome [8] | Potency [15] | activity change, positive = activation [16] 2.79% [at 42.5 µM] | outcome [10] | Potency [11] | outcome [17] | Potency [12]

CCOC(=O)c1ncn2c1CN(C)C(=O)c1cc(F)ccc1-2
inactive: Potency [1] | Potency [2] | Potency [3] | Potency [18] | outcome [4] | Potency [5] | outcome [6] | outcome [7] | Potency [9] | Potency [11] | outcome [17] | outcome [19] | Potency [12]

O=C(O)c1cc(Br)c(O)c(Br)c1
inactive: Potency [1] | Potency [2] | Potency [3] | outcome [4] | Potency [13] | outcome [14] | Potency [5] | outcome [6] | outcome [8] | Potency [9] | Potency [15] | activity change, positive = activation [16] 4.86% | outcome [10] | Potency [11] | outcome [17] | outcome [19] | Potency [12]
